{"source": "PubChem BioAssay AID1981", "about": "(Southern Research Specialized Biocontainment Screening …, 2009)", "note": "Out of some 2,200 compounds screened, about 480 (22%) were called active. A selection follows. Entries with a potency or affinity are not part of this list. Unmarked numbers belong to inactive results. The rule behind the calls is not given here.", "data": [{"experiment": "S. Typhimurium GFP fluorescence modified counterscreen for PhoP regulon inhibitor project dose response (AID 1981);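 note: 0% = induced DMSO wells and 100% = uninduced wells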", "settings": "4 h; series mostly up to 150 µM; inhibition: at the top concentration", "units": {"inhibition": "%"}, "values": [{"smiles": "Cc1ccc2cc(C(=O)O)c(C)nc2c1", "inhibition": -3.21}, {"smiles": "COc1cccc(C=NCC(C)N=Cc2cccc(OC)c2O)c1O", "note": "(stereo not drawn)", "inhibition": 23.7}, {"smiles": "N/C(=N\\OC(=O)Nc1ccc(Cl)cc1)c1ncc(C(F)(F)F)cc1Cl", "inhibition": -5}, {"smiles": "N#C/C(=C\\c1ccc(F)c(F)c1)C(=O)NC1CCCCC1", "inhibition": -10}, {"smiles": "N#CC(C#N)=c1ccc2c(c1)NC1(CCCCC1)N=2", "inhibition": 8.18}, {"smiles": "CCCCn1nnnc1NCc1cc(OC)c(OC)cc1OC", "inhibition": -11.7}, {"smiles": "CCCCCCCSc1cc(OC)c(CCN(C)C)cc1OC", "inhibition": 15.5}, {"smiles": "COc1ccccc1NS(=O)(=O)c1cc(NC(=S)Nc2cc(C)cc(C)c2)ccc1Cl", "inhibition": -31.4}, {"smiles": "COc1ccc(CCNC(=O)c2ccc(CN3CCOCC3)cc2)cc1", "inhibition": -9.72}, {"smiles": "CN(C(=S)Nc1ccc(Oc2ccccc2)cc1)c1ccc(O)cc1", "inhibition": -27.1}, {"smiles": "OCCN(CCO)CC(O)Cn1c2ccccc2c2ccccc21", "note": "(stereo not drawn)", "inhibition": -6.19}, {"smiles": "O=S(=O)(c1ccccc1)N(CC(O)Cn1c2ccccc2c2ccccc21)c1ccccc1", "note": "(stereo not drawn)", "inhibition": -9.4}, {"smiles": "CCOC(=O)C1CCCN(S(=O)(=O)c2ccc(Br)c(OC)c2)C1", "note": "(stereo not drawn)", "inhibition": 2.54}, {"smiles": "Cc1cc(C)nc(N2CCCC(C(=O)Nc3ccc4nc(C)c(C)nc4c3)C2)n1", "note": "(stereo not drawn)", "inhibition": -12.8}, {"smiles": "Nc1nnc(SCc2ccc3c(c2)OCO3)s1", "inhibition": -5.33}, {"smiles": "O=C(c1cn(-c2ccccc2)nc1-c1cccnc1)N1CCCCC1", "inhibition": -8.46}, {"smiles": "Cc1cccc(-n2nc3c(c2NC(=O)c2ccco2)CSC3)c1C", "inhibition": -5.76}, {"smiles": "O=[N+]([O-])c1nn(-c2cccc(Cl)c2)n(O)c1=NCc1cccnc1", "inhibition": -14.4}, {"smiles": "Cc1nc(N2CCN(c3ccccc3)CC2)nc2c1C(=O)CC(C)C2", "note": "(stereo not drawn)", "inhibition": -11.1}, {"smiles": "Cc1ccccc1NC(=S)NC1CCN(Cc2ccccc2)CC1", "inhibition": -11.4}, {"smiles": "CCCCC1(CCCC)C(=O)NC(=Nc2cccc(C)c2)NC1=O", "inhibition": 4.62}, {"smiles": "CCn1cc(C(=O)O)c(=O)c2cc(F)c(N3CCN(C(=S)NC(=O)c4ccccc4Cl)CC3)cc21", "inhibition": 37.6}, {"smiles": "O=C(Cn1cnc2scc(-c3ccccc3)c2c1=O)N1CCOCC1", "inhibition": -6.78}, {"smiles": "Cc1ccccc1-n1nc(-c2ccc(N)cc2)cc1N", "inhibition": -2.22}, {"smiles": "N#CCOC(=O)c1sccc1-n1cccc1", "inhibition": -8.78}, {"smiles": "COc1ccc(/C=C(\\NC(=O)/C=C/c2ccco2)C(=O)NCCc2nc3ccccc3[nH]2)cc1", "inhibition": 6.45}, {"smiles": "S=C(NCc1cccnc1)Nc1ccc(Cl)cc1", "inhibition": 8.22}, {"smiles": "O=[N+]([O-])c1ccc(Sc2nc3ccccc3o2)c([N+](=O)[O-])c1", "inhibition": 29.7}, {"smiles": "COc1ccc(-c2csc(NCc3ccco3)n2)cc1", "inhibition": 9.28}, {"smiles": "N#CC1=C(N)SC(N)=C(C#N)C1c1ccc([N+](=O)[O-])cc1", "inhibition": -7}, {"smiles": "COc1cccc2c(=O)c3c(cnn3C)n(C)c12", "inhibition": 1.4}, {"smiles": "COc1ccc(-c2cc(C(=O)O)[nH]n2)cc1OC", "inhibition": 6.16}, {"smiles": "Cn1c(-c2ccc(N)cc2)nc2ccccc21", "inhibition": -15.1}, {"smiles": "CCC(=O)NC1=C(NC(C)c2ccccc2)C(=O)c2ccccc2C1=O", "note": "(stereo not drawn)", "inhibition": 2.8}, {"smiles": "COC(=O)c1sc2ccccc2c1-n1cccc1C(=O)C(=O)Nc1ccc(Cl)cc1", "inhibition": -6.16}, {"smiles": "Cn1c(=O)n(CC(=O)Nc2ccccc2)c2ccccc21", "inhibition": -5.81}, {"smiles": "COc1ccc(C(=O)Nc2cc(C)ccc2NC(=O)COc2ccccc2)cc1", "inhibition": -7.99}, {"smiles": "CCN(Cc1ccccc1)C(=O)CN1C(=S)NC(C)(C)CC1C", "note": "(stereo not drawn)", "inhibition": -16.8}, {"smiles": "CCOC(=O)Cn1nnnc1C(C(C)C)N(Cc1cccs1)Cc1cc2cc(C)ccc2[nH]c1=O", "note": "(stereo not drawn)", "inhibition": -14.5}, {"smiles": "CCN(CC)C(=O)CP(=O)(c1ccccc1)c1ccccc1", "inhibition": -24.6}, {"smiles": "Cc1cc(C2=NNC(=NC3CC3)SC2)c(C)n1-c1ccccc1", "inhibition": -27.7}, {"smiles": "Nc1cc(N)nc(SCC(=O)Nc2ccc3c(c2)OCCCO3)n1", "inhibition": -1.56}, {"smiles": "COc1ccc(C(=O)N2CCN(C(=O)c3ccco3)CC2)cc1OC", "inhibition": -6.92}, {"smiles": "CCOC(=O)c1sc2nccc(N(C)C)c2c1N=CNOCc1c(F)cccc1Cl", "inhibition": 4.36}, {"smiles": "O=C(CSc1nnc(-c2cccs2)n1-c1ccccc1)NCc1ccc2c(c1)OCO2", "inhibition": -12.3}, {"smiles": "COc1cccc(-c2nnc(SCC(=O)Nc3ccc(OC)c(OC)c3)n2N)c1", "inhibition": -7.18}, {"smiles": "CCCc1cc(-c2nc(N)ncc2-c2ccc3c(c2)OCCCO3)c(O)cc1OC", "inhibition": -11.7}, {"smiles": "CCC(CC)C(=O)Nc1cccc(C(=O)N2CCCC2)c1", "inhibition": 1.33}, {"smiles": "CCOC(=O)c1[nH]c2ccccc2c1NC(=O)NC1CCCCC1", "inhibition": 0.89}, {"smiles": "CCOC(=O)CCCNC(=O)COC(=O)CCC(=O)c1ccc(F)cc1", "inhibition": 16.4}, {"smiles": "Cn1c(-c2ccc3nc(N)sc3c2)nc2cc(N)ccc21", "inhibition": -13.2}, {"smiles": "CCOC(=O)COc1ccccc1/C=C\\[N+](=O)[O-]", "inhibition": 20.1}, {"smiles": "COc1cc(C=O)ccc1OCCCOc1ccccc1[N+](=O)[O-]", "inhibition": -2.16}, {"smiles": "COc1ccc([N+](=O)[O-])cc1NC(=O)C(C)OC(=O)c1ccccc1C(=O)c1ccc(Cl)cc1", "note": "(stereo not drawn)", "inhibition": -21.5}, {"smiles": "Cc1ccc(S(=O)(=O)N2CCCC2C(=O)OCc2ccco2)cc1", "note": "(stereo not drawn)", "inhibition": 16}, {"smiles": "Cc1nc2c(C(=O)NCCC(C)C)c[nH]n2c(=O)c1Cc1ccccc1F", "inhibition": 1.09}, {"smiles": "O=C(CCn1nnc(-c2cccs2)n1)NCc1ccccc1Cl", "inhibition": -14.8}, {"smiles": "Cc1ccc(CCNC(=O)C2CCCN(S(=O)(=O)c3c(C)noc3C)C2)cc1", "note": "(stereo not drawn)", "inhibition": 4.87}, {"smiles": "CC(C)Cn1c(-c2ccccc2)nc2ccccc2c1=O", "inhibition": -3.38}, {"smiles": "COc1ccc(Cl)cc1C(=O)CSc1nc(N)cc(N)n1", "inhibition": -5.16}, {"smiles": "COc1ccc(-c2c/c(=N\\c3nc(-c4ccccc4)c(C)s3)c3ccccc3o2)cc1O", "inhibition": 6.27}, {"smiles": "Cc1ccccc1OCC(=O)N/N=C/c1ccco1", "inhibition": -1.78}, {"smiles": "O=C(N/N=C/c1ccc(F)cc1)c1cc(-c2ccco2)nc2ccccc12", "inhibition": 3.68}, {"smiles": "Cc1ccc(NC(=O)CO/N=C(\\N)c2nonc2N)cc1", "inhibition": -2.61}, {"smiles": "COC(=O)c1ccc(NC(=S)Nc2ccc3ccccc3c2)cc1", "inhibition": 19.2}, {"smiles": "Cn1ccnc1SCC(=O)Nc1sccc1C#N", "inhibition": -14}, {"smiles": "NC1=NC2=C(CCCC2)C2(CCCCC2)S1", "inhibition": 3.33}, {"smiles": "CCCCn1c(O)c(C(CC)=Nc2ccc3c(c2)CCC3)c(=O)[nH]c1=O", "inhibition": 0.23}, {"smiles": "CC(C)c1ccc(O)c(NC(=O)c2cncc(Br)c2)c1", "inhibition": -16.4}, {"smiles": "COc1ccccc1N1CCN(c2ccc(-c3ccccc3)nn2)CC1", "inhibition": 1.73}, {"smiles": "Cc1ccccc1Nc1nnc(SCC(=O)NC2CCCc3ccccc32)s1", "note": "(stereo not drawn)", "inhibition": -4.71}, {"smiles": "Cc1[nH]nc2c1C(c1cc(Br)cs1)C(C#N)=C(N)O2", "note": "(stereo not drawn)", "inhibition": 16.8}, {"smiles": "CCCOc1ccc(Cn2cnc3ccccc32)cc1", "inhibition": 5.83}]}]}
